Test results published in the supplement of paper PMC12350171.
Counter-ions that a name gives are not always drawn. Values without a mark were called inactive.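 Rule for the calls: active = AUC significantly below DMSO controls by Student t-fit with adjusted P under 0.01; inactive = not significantly reduced.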

System: Haemophilus parainfluenzae
Assay: growth AUC normalised to DMSO control (fraction of control); higher = less growth inhibition, active = hit call of the paper
Details: 20 µM
Summary of the method: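 Hemin and NAD were added to the medium for Haemophilus parainfluenzae. All pathogens, after two anaerobic passages, were inoculated at a starting OD578 of 0.01 into pre-reduced mGAM plates with 20 μM compound and 1% DMSO under breathable seals, and OD578 was read hourly for 24 h in three biological replicates. AUC of each growth curve was obtained with the trapezoidal rule up to the exponential-to-stationary transition and normalised to DMSO controls from the same plate.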

Row | Structure (SMILES) | growth AUC normalised to DMSO control
1 | CCn1cc(C(=O)O)c(=O)c2cnc(N3CCCC3)nc21 [Piromidic acid] | 1.03
2 | CCN(CC)C(=O)Nc1ccc(OCC(O)CNC(C)(C)C)c(C(C)=O)c1 (centres undefined) [Celiprolol hydrochloride] | 0.991
3 | Clc1ccc(C(Cn2ccnc2)OCc2c(Cl)cccc2Cl)c(Cl)c1 (centres undefined) [Isoconazole] | 0.972
4 | NCCc1cc[nH]n1 [Betazole hydrochloride] | 1
5 | CN[C@@H]1[C@@H](O)[C@@H](O[C@@H]2[C@@H](O)[C@H](O[C@H]3OC(CN)=CC[C@H]3N)[C@@H](N)C[C@H]2N)OC[C@]1(C)O [Sisomicin sulfate] | 0.864
6 | CC(C(O)c1ccc(O)cc1)N1CCC(Cc2ccccc2)CC1 (centres undefined) [Ifenprodil tartrate] | 1.01
7 | CC(C)OC(=O)C(C)(C)Oc1ccc(C(=O)c2ccc(Cl)cc2)cc1 [Fenofibrate] | 0.961
8 | Cc1cn([C@H]2C[C@H](N=[N+]=[N-])[C@@H](CO)O2)c(=O)[nH]c1=O [Zidovudine] | 0.581 (active)
9 | CCn1cc(C(=O)O)c(=O)c2cc(F)c(N3CCNCC3)cc21 [Norfloxacin] | 0.0519 (active)
10 | OC(CCCN1CCCCC1)(c1ccccc1)c1ccccc1 [Diphenidol hydrochloride] | 1
11 | OCCN1CCN(CC/C=C2/c3ccccc3Sc3ccc(Cl)cc32)CC1 [Zuclopenthixol dihydrochloride] | 0.916
12 | C[C@]12CCC(=O)C=C1CC[C@@H]1[C@@H]2C(=O)C[C@@]2(C)[C@H]1CC[C@]2(O)C(=O)CO [Cortisone] | 0.971
13 | COc1ccc2cc([C@@H](C)C(=O)O)ccc2c1 [(R) Naproxen sodium salt] | 1.1
14 | Cc1cccc(C)c1NC(=O)CN1CCN(CCCC(c2ccc(F)cc2)c2ccc(F)cc2)CC1 [Lidoflazine] | 1.02
15 | CCOc1ccc(Cc2nccc3cc(OCC)c(OCC)cc23)cc1OCC [Ethaverine hydrochloride] | 1.02
16 | CN1C(C(=O)Nc2ccccn2)=C(O)c2ccccc2S1(=O)=O [Piroxicam] | 1.01
17 | CCN1CCN(C(=O)N[C@@H](C(=O)N[C@@H]2C(=O)N3C(C(=O)O)=C(CSc4nnnn4C)CS[C@H]23)c2ccc(O)cc2)C(=O)C1=O [Cefoperazone dihydrate] | 0.0355 (active)
18 | CCOC(=O)n1ccn(C)c1=S [Carbimazole] | 0.99
19 | CC(=O)Oc1ccccc1C(=O)O [Acetylsalicylic acid] | 1.08
20 | CC[C@H]1OC(=O)[C@H](C)[C@@H](O[C@H]2C[C@@](C)(OC)[C@@H](O)[C@H](C)O2)[C@H](C)[C@@H](O[C@@H]2O[C@H](C)C[C@H](N(C)C)[C@H]2O)[C@](C)(OC)C[C@@H](C)C(=O)[C@H](C)[C@@H](O)[C@]1(C)O [Clarithromycin] | 0.0384 (active)
21 | N[C@@H](Cc1ccc(O)c(O)c1)C(=O)O [Levodopa] | 1.02
22 | CO[C@H]1/C=C/O[C@@]2(C)Oc3c(C)c(O)c4c(O)c(c5c(nc6cc(C)ccn65)c4c3C2=O)NC(=O)/C(C)=C\C=C\[C@H](C)[C@H](O)[C@@H](C)[C@@H](O)[C@@H](C)[C@H](OC(C)=O)[C@@H]1C [Rifaximin] | 0.026 (active)
23 | C[C@@H](O)[C@H]1C(=O)N2C(C(=O)O)=C(SCCNC=N)C[C@H]12 [Imipenem] | 1.01
24 | CCN(CC)C(C)CN1c2ccccc2Sc2ccccc21 (centres undefined) [Ethopropazine hydrochloride] | 0.963
25 | Cc1cc(NS(=O)(=O)c2ccc(N)cc2)no1 [Sulfamethoxazole] | 1.01
26 | C#CCN(C)CCCOc1ccc(Cl)cc1Cl [Clorgyline hydrochloride] | 0.943
27 | C[C@@H](O[C@H]1OCCN(Cc2n[nH]c(=O)[nH]2)[C@H]1c1ccc(F)cc1)c1cc(C(F)(F)F)cc(C(F)(F)F)c1 [Aprepitant] | 0.941
28 | N[C@H]1CONC1=O [(S,-) Cycloserine] | 0.989
29 | CC[C@H](C)[C@H](N)C1=N[C@H](C(=O)N[C@@H](CC(C)C)C(=O)N[C@H](CCC(=O)O)C(=O)N[C@H](C(=O)N[C@H]2CCCCNC(=O)[C@H](CC(N)=O)NC(=O)[C@@H](CC(=O)O)NC(=O)[C@H](Cc3cnc[nH]3)NC(=O)[C@@H](Cc3ccccc3)NC(=O)[C@H]([C@@H](C)CC)NC(=O)[C@@H](CCCN)NC2=O)[C@@H](C)CC)CS1 [Bacitracin] | 0.999
